# Laboratory results published in PubChem BioAssay (EPA / NIEHS).
# Inconclusive results are not listed. Active and inactive are the calls of the source. The calls were made as follows: active = hit-call score of the fitted dose curve at least 0.9, where 1 is the maximum; inconclusive = response in the unintended direction; inactive = score below 0.9.
# Assay: ACEA_ER_AUC_viability: ACEA Biosciences xCELLigence Real-Time Cell Analysis on Estrogen Receptor Agonism for Viability (AID 2283782);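 also: hit means loss of impedance signal meaning reduced cell growth or viability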
# Procedure, shortened: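 Read-out: real-time electrical impedance (RT-CES) area under curve, loss of signal taken as reduced viability, normalized to DMSO baseline. T-47D cells, charcoal-stripped serum medium, compounds up to 100 uM final, continuous exposure, 80 h.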
Structure (SMILES),AC50,outcome
Nc1ccc(Cl)c(N)c1,73 µM (active),
CCCc1ccc(O)c(OC)c1,,inactive
CCCCC1CCC(=O)O1 (stereo not given),60.6 µM (active),
CC(C)=NNC(N)=S,82.4 µM (active),
CC1CCC(C(C)(C)S)C(=O)C1 (stereo not given),,inactive
CCCCCCO,,inactive
CCOC(=O)/C=C\C(=O)OCC,82.6 µM (active),
CC/C=C\CCOC(=O)c1ccccc1O,72.7 µM (active),
Nc1ncnc2nc[nH]c12,,inactive
c1ccc2cnccc2c1,,inactive
C[N+](C)(C)CCCNS(=O)(=O)C(F)(F)C(F)(F)C(F)(F)C(F)(F)C(F)(F)C(F)(F)C(F)(F)C(F)(F)F,111 µM (active),
CCN(CC)c1cccc(C)c1,27.9 µM (active),
C=CCNCC=C,50.5 µM (active),
CCOB(OCC)OCC,,inactive
CCCCCCCCCCCCC,,inactive
CC(=O)OC1CCCCC1,40.3 µM (active),
C=C(C)OC(C)=O,,inactive
CCOC(=O)c1ccc(C)cc1,,inactive
CC(c1cc(C(C)(C)C)cc(C(C)(C)C)c1O)c1cc(C(C)(C)C)cc(C(C)(C)C)c1O,,inactive
O=C1CCCCC1C1CCCCC1 (stereo not given),,inactive

Structure (SMILES),AC50,outcome
C=CC(=O)O[C@H]1C[C@@H]2CC[C@@]1(C)C2(C)C,,inactive
C=Cc1cccc(C)c1,,inactive
CC(=O)CCC1=C(C)CCCC1(C)C,81.5 µM (active),
CCOC(=O)[C@H](O)[C@@H](O)C(=O)OCC,50 µM (active),
COC(Cc1ccccc1)OC,67 µM (active),
[Cl][Eu]([Cl])[Cl],,inactive
C=CCOC(=O)c1ccc(C(=O)OCC=C)c(C(=O)OCC=C)c1,,inactive
Cc1ccc2c(c1)CCCN2,,inactive
CCC1(C)C(=O)N(Cl)C(=O)N1Cl (stereo not given),81.4 µM (active),
O=C(Cl)c1c(Cl)c(Cl)c(C(=O)Cl)c(Cl)c1Cl,,inactive
CC(C)(CO)COC(=O)C(C)(C)CO,,inactive
C=C(C)C(=O)OCC(O)COc1ccc(C(C)(C)c2ccc(OCC(O)COC(=O)C(=C)C)cc2)cc1 (stereo not given),30.3 µM (active),
Nc1ccc(C(=O)OCCCOC(=O)c2ccc(N)cc2)cc1,,inactive
[Cl][Sc]([Cl])[Cl],,inactive
O=S(=O)(O)c1ccc(Nc2nc(Nc3ccc(C=Cc4ccc(Nc5nc(Nc6ccc(S(=O)(=O)O)cc6)nc(N(CCO)CCO)n5)cc4S(=O)(=O)O)c(S(=O)(=O)O)c3)nc(N(CCO)CCO)n2)cc1,,inactive
C1CCSC1,,inactive
CC(C)CC(=O)OCc1ccccc1,50 µM (active),
CCCCOC(=O)C(C)CC (stereo not given),,inactive
C=C(C)C1CC=C(C)C(OC(C)=O)C1 (stereo not given),81.5 µM (active),
Oc1c(Cl)cc(Cl)c(Cl)c1Cl,90.9 µM (active),
